What all share (format): functional
In experiment [1] the test system is Plasmodium falciparum. Put plainly: GSK_TCMDC: Inhibition of Plasmodium falciparum 3D7 in whole red blood cells, using parasite LDH activity as an index of growth. Test compounds present at 2uM.
For experiment [2], the system named is Plasmodium falciparum. Put plainly: GSK_TCMDC: Inhibition of Plasmodium falciparum Dd2 in whole red blood cells, using parasite LDH activity as an index of growth. Test compounds present at 2uM.
The subject of experiment [3] is HepG2. The experiment in a line: GSK_TCMDC: Percent inhibition of human HepG2 cell line. Test compounds present at 10uM.

For `O=C(NCc1ccc(Cl)c(Cl)c1)c1cc(CNC2CCNCC2)ccc1O`, the Inhibition in experiment [1] turned out to be 82%; in experiment [2] it was 2%; in experiment [3], 2%.

As for `O=C(Nc1ccc(Br)cc1)N(CCN1CCOCC1)CC(O)COc1ccc(Cl)c(F)c1.O=C(O)C(F)(F)F` (configuration not stated), the figures for the Inhibition in experiment [1], in experiment [2] and in experiment [3] were 98%, 30% and 3%, respectively.

Consider `Cc1cc(O)c(C(C)C)cc1C1(c2cc(C(C)C)c(O)cc2C)OC(=O)c2ccccc21`, for which the Inhibition was determined as 95% in experiment [1], 18% in experiment [2] and 8% in experiment [3].

Turning to `O=C(/C=C/c1ccc(Cl)c(Cl)c1)NC1CCC(CN2CCC(c3nc4cccnc4[nH]3)CC2)CC1` (configuration not stated), the Inhibition in experiment [1] came out at 100%; in experiment [2] it was 2%; in experiment [3] it was 7%.

Take `Cc1ccc(CCOCCCCCNCC(O)c2cc(Cl)c(N)c(Cl)c2)cc1` (configuration not stated): the results for the Inhibition in experiment [1], in experiment [2] and in experiment [3] were 99%, 98% and 10%, respectively.

`COc1ccc(CNCc2cccc(-c3ccc(-c4nc5cccc(C)c5[nH]4)cc3)c2)cc1.O=C(O)C(F)(F)F`: the Inhibition is 100% in experiment [1], 70% in experiment [2] and 23% in experiment [3].

Consider `CCC(C)NC(=O)Nc1ccc(-c2cccc(-c3nc4cccc(C)c4[nH]3)c2)cc1` (configuration not stated), for which the Inhibition in experiment [1] came to 100%; in experiment [2], 83%; in experiment [3], 55%.

As to `Cc1cc(=NN=Cc2ccccc2F)c2cc(C(F)(F)F)ccc2[nH]1`, the Inhibition in experiment [1] worked out at 100%; in experiment [2], 67%; in experiment [3], 5%.

Take `CC1(C)NC(N)=NC(=N)N1OCOc1cc(Cl)c(Cl)cc1Cl.Cl`: the Inhibition in experiment [1] is given as 96%; in experiment [2], 98%; in experiment [3] it was 66%.

As for `O=C(Nc1ccc(F)cc1)NC1CCN(c2ccnc3cc(Cl)ccc23)C1.O=C(O)C(F)(F)F` (configuration not stated), the Inhibition in experiment [1] amounted to 100%; in experiment [2], 67%; in experiment [3] it was 17%.

On to `Cl.N=C(N)Nc1ccc(NC(=O)Nc2ccc(NC(=N)N)cc2)cc1`, for which the Inhibition in experiment [1] stood at 85%; in experiment [2], 74%; in experiment [3], 0%.

On to `COc1cccc(C2(c3cccc(OC)c3)N=C(N)N(CCCc3ccccc3)C2=O)c1.O=CO`, for which the Inhibition came out at 98% in experiment [1], 93% in experiment [2] and 3% in experiment [3].

Turning to `Cl.O=C(Nc1ccc2nccc(N3CCN4CCC[C@H]4C3)c2c1)c1ccc(Cl)c(Cl)c1`, the Inhibition in experiment [1] came out at 100%; in experiment [2] it was 98%; in experiment [3] it was 18%.

For `Cl.Nc1nc(Nc2cccc(O)c2)nc2ccccc12`, the Inhibition in experiment [1] worked out at 96%; in experiment [2], 79%; in experiment [3] it was 25%.

`O=C(Nc1cc(F)c(F)c(-c2cccnc2)c1)N1CCc2cc(Cl)c(Cl)cc21`: the Inhibition is 94% in experiment [1], 9% in experiment [2] and 0% in experiment [3].

Take `Cc1cc(N2CCOCC2)nc2ccc(NC(=O)c3ccc(Cl)c([N+](=O)[O-])c3)cc12`: the Inhibition was found to be 98% in experiment [1], 15% in experiment [2] and 12% in experiment [3].

`O=C(NCCc1cccc(F)c1)c1ccc(N2CCN(c3ccncc3)CC2)cn1.O=C(O)C(F)(F)F`: the Inhibition is on record as 94% in experiment [1], 7% in experiment [2] and 4% in experiment [3].

For the compound `CCSc1ccccc1COc1c(C)nc(N)nc1N.Cl`, the Inhibition is on record as 93% in experiment [1], 4% in experiment [2] and 54% in experiment [3].

Take `CCCCCCNC(=O)C1Cc2c([nH]c3ccc(Br)cc23)C2(CCN(Cc3ccccc3)CC2)N1` (configuration not stated): the Inhibition in experiment [1] is reported as 100%; in experiment [2], 75%; in experiment [3], 100%.

As for `O=C(Nc1ccc(OC2CCN(Cc3ccc(F)cc3)C2)c(Cl)c1)c1cccs1.O=C(O)C(F)(F)F` (configuration not stated), the Inhibition was found to be 98% in experiment [1], 97% in experiment [2] and 21% in experiment [3].

Turning to `CCCCN(CCCC)C(=N)c1cccc2c1CCCC2.Cl`, the Inhibition in experiment [1] came out at 95%; in experiment [2] it was 9%; in experiment [3], 11%.

In the case of `O=C(Nc1cccc(-c2cccc(CN3CCCC3)c2)c1)c1cccc(Cl)c1.O=C(O)C(F)(F)F`, the Inhibition was determined as 89% in experiment [1], 30% in experiment [2] and 44% in experiment [3].

Consider `O=C(NCC1CCC(C(=O)NCc2cccc3ccccc23)CC1)c1ccc(O)c(-c2ccc(Cl)c(Cl)c2)c1` (configuration not stated), for which the Inhibition in experiment [1] came out at 100%; in experiment [2], 92%; in experiment [3] it was 0%.

As to `CCOC(=O)[C@H](Cc1cc([N+](=O)[O-])c(Oc2ccc(OC)c(Cc3ccc(OC)c(C(C)C)c3)c2)c([N+](=O)[O-])c1)NC(=O)C(F)(F)F`, the results for the Inhibition in experiment [1], in experiment [2] and in experiment [3] were 94%, 0% and 5%, respectively.

Take `CCOC(=O)c1nc(-c2cccc(F)c2)[nH]c1N.Cl`: the values for the Inhibition in experiment [1], in experiment [2] and in experiment [3] were 98%, 2% and 0%, respectively.

On to `O=C(Nc1cccc(CN2CCCN(CC3CC3)CC2)c1)c1ccc(-c2ccccc2)cc1.O=C(O)C(F)(F)F`, for which the Inhibition in experiment [1] is listed as 96%; in experiment [2], 5%; in experiment [3], 15%.

As for `O=C(O)C(F)(F)F.OCCN1CCN(Cc2cccc(-c3ccc(-c4nc5cc(C(F)(F)F)ccc5[nH]4)s3)c2)CC1`, the Inhibition is recorded as 100% in experiment [1], 98% in experiment [2] and 42% in experiment [3].

Turning to `CN(C)CCOc1cc(NC(=O)Nc2ccc(-c3ccncc3)c3ccccc23)ccc1I`, the Inhibition in experiment [1] came to 97%; in experiment [2], 46%; in experiment [3] it was 35%.

For the compound `C=Cc1ccccc1C1(O)CCN(CCCCNC(=O)c2ccc(-c3ccc(C#N)cc3)cc2)CC1`, the Inhibition in experiment [1] is reported as 88%; in experiment [2], 64%; in experiment [3], 27%.
